Assay results published in PubChem BioAssay.
Activity calls are given as the source filed them.

Legend:
[1] = system: Plasmodium falciparum Sir2 (PF13_0152, Sir2A); assay: pfSir2 binders on small-molecule microarrays, primary screen, biochemical, small-molecule microarray, 635 nm fluorescence (AID 1098); conditions: small-molecule microarray binding, fluorescence 635 nm; higher = more signal;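 further: score merges spot fluorescence intensity with its signal-to-noise ratio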
[2] = small-molecule microarray binders of probe aDKK1, primary screen, biochemical, biotinylated probe, 635/667 nm fluorescence (AID 1099); conditions: higher = more signal;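 further: score merges 667nm spot fluorescence with signal to noise across triplicate slides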
[3] = small-molecule microarray binders of probe aCHRDL2, primary screen, biochemical, biotinylated probe, 635/667 nm fluorescence (AID 1100); conditions: higher = more signal
[4] = splicing luciferase reporter signal modulators, primary screen, spliceosome inhibition project, cell-based, HEK293, splice +/- reporter (AID 1101); conditions: luminescence, 24 h, higher = more signal, called active from +8 up or from −8 down;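 further: HEK293 cells carrying a splicing-competent luciferase reporter gene; test concentration not given here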
[5] = molecular target: Fibroblast growth factor 10 (Homo sapiens) (UniProt O15520); assay: FGF10 binders on small-molecule microarrays, primary screen, biochemical, small-molecule microarray, 635 nm fluorescence (AID 1102); conditions: FGF10 binding, fluorescence 635 nm, higher = more signal
[6] = system: glycogen synthase kinase-3 (GSK3A per assay name; protocol says GSK3B); assay: GSK3 binders on small-molecule microarrays, primary screen, biochemical, small-molecule microarray, 635 nm fluorescence, GSK3A (AID 1103); conditions: small-molecule microarray binding, fluorescence 635 nm; higher = more signal; further: the record names both GSK3A and GSK3B
[7] = molecular target: Epidermal growth factor receptor (Homo sapiens) (UniProt P00533); assay: EGFR binders on small-molecule microarrays, primary screen, biochemical, small-molecule microarray, 635 nm fluorescence (AID 1104); conditions: EGFR binding, higher = more signal;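 further: score merges 667 nm emission intensity with spot signal to noise over triplicate slides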
[8] = molecular target: Follistatin-related protein 3 (Homo sapiens) (UniProt O95633); assay: FSTL3 binders on small-molecule microarrays, primary screen, biochemical, small-molecule microarray, 635 nm fluorescence (AID 1105); conditions: FSTL3 binding, higher = more signal;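 further: score merges emission near 667 nm and signal to noise per printed spot across three slides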
[9] = molecular target: Dickkopf-related protein 1 (Homo sapiens) (UniProt O94907); assay: DKK1 binders on small-molecule microarrays, primary screen, biochemical, small-molecule microarray, 635 nm fluorescence scan (AID 1106); conditions: DKK1 binding, higher = more signal;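 further: score merges emission near 667 nm with signal to noise over three replicate slides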
[10] = system: Inhibin beta A chain (activin A); assay: INHBA (activin A) binders on microarrays, primary screen, biochemical, small-molecule microarray, 635 nm fluorescence scan (AID 1107); conditions: small-molecule microarray binding, higher = more signal;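 further: mouse activin A protein probed at 4.33 µg/mL on printed slides; score merges bound-protein fluorescence near 667 nm with spot signal-to-noise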
[11] = system: Human papillomavirus type 1a protein E7 (residues 44-93); assay: HPV1a E7 fragment binders on microarrays, primary screen, biochemical, small-molecule microarray, residues 44-93, 635 nm fluorescence (AID 1108); conditions: small-molecule microarray binding, fluorescence 635 nm; higher = more signal;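 further: E7 fragment applied at 1 µg/mL in TBST for 1 h at 4 C; score combines spot fluorescence with its signal to noise ratio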
[12] = modulators of HCV replicon luciferase signal, primary screen, HCV replication inhibitor project, Huh7 cells, luciferase reporter (AID 1109); conditions: 48 h, higher = more signal;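 further: huh7 hepatoma cells harbouring a luciferase neomycin HCV replicon reporter; luciferase luminescence as measure of HCV replicon replication; test concentration not given here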
[13] = molecular target: Left-right determination factor 2 (Homo sapiens) (UniProt O00292); assay: LEFTY2 binders on small-molecule microarrays, primary screen, biochemical, small-molecule microarray, 635 nm fluorescence scan (AID 1110); conditions: LEFTY2 binding, higher = more signal
[14] = molecular target: Calmodulin-1 (Homo sapiens) (UniProt P0DP23); assay: CALM1 binders on microarrays, EGTA buffer, profiling panel, biochemical, small-molecule microarray, Cy5-labelled CALM1 (AID 1111); conditions: Cy5-CALM1 binding fluorescence, higher = more signal;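 further: labelled calmodulin applied in Tris saline Tween buffer holding calcium plus EGTA and DTT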
[15] = molecular target: Calmodulin-1 (Homo sapiens) (UniProt P0DP23); assay: calcium-bound CALM1 binders on microarrays, profiling panel, artefact control for SMM control-protein annotation, biochemical, small-molecule microarray, Cy5-labelled CALM1, plus calcium (AID 1112); conditions: Cy5-CALM1 binding fluorescence, higher = more signal;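 further: score merges spot fluorescence with signal to noise from triplicate slides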
[16] = small-molecule microarray binders of probe aWnt5a, primary screen, biochemical, biotinylated probe, 635/667 nm fluorescence (AID 1113); conditions: higher = more signal;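 further: score merges 667 nm fluorescence intensity with signal-to-noise per printed feature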
[17] = small-molecule microarray binders of probe aShh, primary screen, biochemical, biotinylated probe, 635/667 nm fluorescence (AID 1114); conditions: higher = more signal;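 further: probe is biotin-labelled aShh protein from a stem cell growth factor screen; measures binding of labelled protein to compounds printed on the slide; score merges feature fluorescence at 667 nm with signal-to-noise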
[18] = small-molecule microarray binders of probe aNog, primary screen, biochemical, biotinylated probe, 635/667 nm fluorescence (AID 1115); conditions: higher = more signal;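 further: probe is biotinylated aNog protein used at 0.15 µg/mL for 1 h at 4 C; z-score combines 667 nm fluorescence of each spot with its signal to noise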
[19] = molecular target: Torsin-1A-interacting protein 1 (Homo sapiens) (UniProt Q5JTV8); assay: LAP1 binders from COS7 cell lysate, primary screen, small-molecule microarray, 635/667 nm fluorescence (AID 1116); conditions: COS7-hLAP1 lysate binding, 635 nm fluorescence, higher = more signal
[20] = molecular target: Alpha-bungarotoxin (Bungarus multicinctus) (UniProt P60615); assay: alpha-bungarotoxin binders on microarray, profiling panel, artefact control for SMM control protein annotation, biochemical, small-molecule microarray, Alexa647 label, 635/667 nm fluorescence (AID 1117); conditions: alpha-BTX-A647 binding fluorescence, higher = more signal
Chain of Alpha-bungarotoxin (Bungarus multicinctus) (P60615 whole entry, looked up): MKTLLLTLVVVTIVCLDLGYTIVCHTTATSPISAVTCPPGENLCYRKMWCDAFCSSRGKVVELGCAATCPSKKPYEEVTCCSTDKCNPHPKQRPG

Chain of Fibroblast growth factor 10 (Homo sapiens) (O15520 whole entry, looked up): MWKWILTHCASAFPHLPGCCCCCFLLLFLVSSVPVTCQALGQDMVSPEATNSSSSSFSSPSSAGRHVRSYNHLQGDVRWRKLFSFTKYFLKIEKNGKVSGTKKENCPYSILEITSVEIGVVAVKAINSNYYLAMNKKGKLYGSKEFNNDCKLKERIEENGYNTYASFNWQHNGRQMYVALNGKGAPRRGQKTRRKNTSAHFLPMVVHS
Chain of Left-right determination factor 2 (Homo sapiens) (O00292 whole entry, looked up): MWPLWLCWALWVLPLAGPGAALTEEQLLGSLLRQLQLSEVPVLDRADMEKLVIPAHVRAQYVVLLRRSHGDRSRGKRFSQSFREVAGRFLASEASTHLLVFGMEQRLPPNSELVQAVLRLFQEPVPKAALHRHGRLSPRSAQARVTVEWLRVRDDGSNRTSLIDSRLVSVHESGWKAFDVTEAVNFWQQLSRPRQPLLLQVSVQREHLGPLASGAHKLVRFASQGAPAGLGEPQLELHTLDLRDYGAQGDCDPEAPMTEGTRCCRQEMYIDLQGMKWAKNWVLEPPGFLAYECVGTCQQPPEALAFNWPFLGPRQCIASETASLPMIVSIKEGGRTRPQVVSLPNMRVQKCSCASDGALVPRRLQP
Chain of Follistatin-related protein 3 (Homo sapiens) (O95633 whole entry, looked up): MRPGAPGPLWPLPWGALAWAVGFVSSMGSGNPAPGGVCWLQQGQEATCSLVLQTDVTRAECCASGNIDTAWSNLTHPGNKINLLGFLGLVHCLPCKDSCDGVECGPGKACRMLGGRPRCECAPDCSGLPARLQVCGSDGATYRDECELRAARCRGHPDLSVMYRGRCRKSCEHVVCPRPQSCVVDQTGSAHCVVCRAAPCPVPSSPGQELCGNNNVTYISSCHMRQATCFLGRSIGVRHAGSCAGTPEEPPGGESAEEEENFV
Chain of Torsin-1A-interacting protein 1 (Homo sapiens) (Q5JTV8 whole entry, looked up): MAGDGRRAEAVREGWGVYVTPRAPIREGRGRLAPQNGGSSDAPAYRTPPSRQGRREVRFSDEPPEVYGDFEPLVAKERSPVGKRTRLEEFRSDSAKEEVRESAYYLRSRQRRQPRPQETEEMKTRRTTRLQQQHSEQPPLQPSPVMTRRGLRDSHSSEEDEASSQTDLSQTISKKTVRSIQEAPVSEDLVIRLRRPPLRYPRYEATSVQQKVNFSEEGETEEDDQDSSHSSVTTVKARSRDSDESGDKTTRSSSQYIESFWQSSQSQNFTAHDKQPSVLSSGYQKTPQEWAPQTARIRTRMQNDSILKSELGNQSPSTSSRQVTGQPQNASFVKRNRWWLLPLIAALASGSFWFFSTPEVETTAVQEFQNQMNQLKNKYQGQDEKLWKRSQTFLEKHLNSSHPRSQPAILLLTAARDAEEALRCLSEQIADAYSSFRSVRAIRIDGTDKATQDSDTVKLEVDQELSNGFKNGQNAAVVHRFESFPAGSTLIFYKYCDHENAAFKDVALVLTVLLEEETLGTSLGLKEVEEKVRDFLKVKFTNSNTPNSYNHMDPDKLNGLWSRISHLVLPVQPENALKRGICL
Chain of Dickkopf-related protein 1 (Homo sapiens) (O94907 whole entry, looked up): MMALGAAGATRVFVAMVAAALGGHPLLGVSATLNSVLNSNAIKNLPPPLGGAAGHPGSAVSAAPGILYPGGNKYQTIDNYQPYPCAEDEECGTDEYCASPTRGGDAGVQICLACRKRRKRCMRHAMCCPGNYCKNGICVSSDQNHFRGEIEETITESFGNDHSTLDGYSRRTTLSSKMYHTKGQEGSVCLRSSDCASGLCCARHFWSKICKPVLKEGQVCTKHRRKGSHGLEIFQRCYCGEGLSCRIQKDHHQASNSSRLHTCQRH
Chain of Epidermal growth factor receptor (Homo sapiens) (P00533 whole entry, looked up): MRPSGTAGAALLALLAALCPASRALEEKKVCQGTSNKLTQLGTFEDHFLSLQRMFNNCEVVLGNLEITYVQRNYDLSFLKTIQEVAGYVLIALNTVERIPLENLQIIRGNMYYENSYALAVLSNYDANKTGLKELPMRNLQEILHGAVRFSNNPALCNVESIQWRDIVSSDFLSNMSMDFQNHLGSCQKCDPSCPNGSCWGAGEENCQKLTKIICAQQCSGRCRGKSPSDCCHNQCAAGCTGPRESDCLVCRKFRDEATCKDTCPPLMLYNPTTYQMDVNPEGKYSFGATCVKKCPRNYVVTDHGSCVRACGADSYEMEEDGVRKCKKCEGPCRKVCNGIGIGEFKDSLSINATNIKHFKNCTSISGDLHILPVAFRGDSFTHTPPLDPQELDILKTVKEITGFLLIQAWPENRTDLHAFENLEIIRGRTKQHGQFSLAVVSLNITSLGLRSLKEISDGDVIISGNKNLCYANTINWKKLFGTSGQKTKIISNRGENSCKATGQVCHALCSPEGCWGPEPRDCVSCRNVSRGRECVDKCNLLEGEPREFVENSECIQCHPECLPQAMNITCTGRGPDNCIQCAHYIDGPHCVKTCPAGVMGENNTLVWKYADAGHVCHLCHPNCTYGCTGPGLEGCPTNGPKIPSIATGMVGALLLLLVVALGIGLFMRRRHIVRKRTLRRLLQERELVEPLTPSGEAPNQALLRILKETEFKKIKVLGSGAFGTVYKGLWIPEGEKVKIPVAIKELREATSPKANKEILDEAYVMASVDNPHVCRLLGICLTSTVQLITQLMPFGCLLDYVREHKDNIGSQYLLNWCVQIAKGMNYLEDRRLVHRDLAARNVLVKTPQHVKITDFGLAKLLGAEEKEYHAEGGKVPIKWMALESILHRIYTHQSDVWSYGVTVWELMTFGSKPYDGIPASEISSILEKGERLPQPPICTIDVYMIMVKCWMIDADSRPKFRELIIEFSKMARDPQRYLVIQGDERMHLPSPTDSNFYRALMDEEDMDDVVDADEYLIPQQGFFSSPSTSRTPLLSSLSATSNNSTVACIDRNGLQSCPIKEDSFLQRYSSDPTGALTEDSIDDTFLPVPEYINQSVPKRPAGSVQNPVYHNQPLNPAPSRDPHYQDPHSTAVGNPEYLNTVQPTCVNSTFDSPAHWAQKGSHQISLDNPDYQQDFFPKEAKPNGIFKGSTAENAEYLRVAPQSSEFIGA

Compound | composite z-score [1] | composite z-score [2] | composite z-score [3] | z-score [4] | composite z-score [5] | composite z-score [6] | composite z-score [7] | composite z-score [8] | composite z-score [9] | composite z-score [10] | composite z-score [11] | z-score [12] | composite z-score [13] | composite z-score [14] | composite z-score [15] | composite z-score [16] | composite z-score [17] | composite z-score [18] | composite z-score [19] | composite z-score [20]
Cc1ccc(S[C@]2(C(=O)NCC(C)C)CC(=O)N(C3CCCCC3)[C@@H]2c2ccc(CO)cc2I)cc1 | 0.42 | 0.0006 | 0.421 | -1.4 (inactive) | 0.231 | 0.296 | 0.21 | 0.468 | -0.147 | 0.83 | 1.35 | -2.6 | 0.261 | 1.73 | 0.549 | 0.02 | -0.188 | -0.471 | 0.703 | 0.0462
COc1ccc([Si](C)(C)[C@H]2[C@H](CCn3cc(CCO)nn3)O[C@@]3(C(=O)N(Cc4cccc(N5C(=O)c6cccc7cccc5c67)c4)c4ccccc43)[C@@H]2C)cc1 | 1.23 | -0.0314 | -0.567 | -1.61 (inactive) | 1.27 | 0.719 | 0.268 | 0.81 | 0.848 | -0.427 | 1.1 | -5.14 | 0.464 | 0.35 | 0.241 | -0.136 | 0.131 | 1.01 | 1.46 | 1.07
COC(=O)[C@@]1(Cc2ccccc2)[C@H]2c3cc(C(=O)N4CCCC4)n(Cc4ccc(OC(F)(F)F)cc4)c3C[C@H]2CN1C(=O)c1ccccc1 | 0.716 | 1.34 | 1.4 | -0.286 (inactive) | 0.872 | 0.728 | -0.357 | 0.685 | -0.909 | 1.08 | 1.41 | -1.95 | -0.782 | 2.31 | 1.41 | 0.583 | 1.12 | 1.69 | 0.867 | 1.35
O=C1N(CCS(=O)(=O)c2ccccc2)Cc2ccccc2C[C@@]12COC(c1ccc(OCCCO)cc1)=N2 | 1.69 | 1.15 | 1.26 | 0.67 (inactive) | 1.07 | 1.29 | 0.847 | 1.3 | 0.628 | 1.32 | 1.08 | -2.31 | 0.906 | 0.303 | 0.87 | 0.0561 | -0.0858 | 0.618 | 1.56 | 2.33
C=CCOC(=O)[C@H]1[C@@H]2C(=O)O[C@@H](c3ccccc3)[C@@H](c3ccccc3)N2[C@@H](c2ccc(OCCOC(=O)[C@H]3C[C@H]4C(=O)N[C@@H](CCCCN(C)C)C(=O)N4[C@H]3c3ccc(O)cc3)cc2)[C@]12C(=O)Nc1ccccc12 | 0.436 | 0.638 | 0.4 | -0.226 (inactive) | 1 | 0.957 | 0.606 | 1.4 | 0.805 | 1.04 | 1.36 | -0.917 | 0.823 | 0.724 | -0.707 | -0.0539 | -0.157 | -0.206 | 0.876 | 0.0397
COC(=O)[C@@]1(Cc2ccccc2)[C@H]2c3cc(C(=O)N(C)C)n(Cc4ccc(O)c(OC)c4)c3C[C@H]2CN1C(=O)c1ccccc1 | 1.37 | 0.722 | 0.295 | -6.3 (inactive) | -0.27 | 0.255 | -0.34 | 0.764 | -0.65 | 0.637 | 1.45 | -2.56 | -0.276 | 1.46 | 1.17 | 0.75 | 0.16 | -0.322 | 0.141 | 0.245
Cc1cc(C)c(C(O)C2C=CC3C(=O)N(c4ccccc4)C(=O)C3N2Nc2ccccc2)c(C)c1 (stereo not given) | 1.52 | 1.17 | 0.849 | -0.62 (inactive) | 0.964 | 1.2 | 0.403 | 0.939 | -0.167 | 0.242 | 1.16 | -0.177 | 0.109 | 1.6 | 1.03 | 0.216 | -0.0791 | 1.99 | 1.1 | 2.38
COc1ccc([Si](C)(C)[C@@H]2[C@@H](CCO)O[C@]3(C(=O)N(Cc4ccccc4)c4ccc(N5C(=O)COc6ccccc65)cc43)[C@H]2C)cc1 | 0.845 | -0.0934 | 0.0637 | -1.21 (inactive) | 0.0677 | 0.0368 | -0.0505 | 0.0717 | 0.163 | 0.254 | 1.23 | -4.11 | 0.0529 | 0.953 | 0.838 | -0.129 | -0.0626 | -0.194 | 0.462 | 0.31
COc1ccc([Si](C)(C)[C@H]2[C@H](CCO)O[C@@]3(C(=O)N(Cc4cccc(N5CCOC5=O)c4)c4ccccc43)[C@@H]2C)cc1 | 1.17 | -0.165 | -0.339 | -0.91 (inactive) | 0.997 | 0.808 | 0.0733 | 0.493 | 0.581 | -0.419 | 1.1 | -4.39 | 0.118 | 1.4 | -0.207 | -0.101 | 0.0668 | -0.118 | -0.18 | 0.355
CC(C)c1ccc(NN2C(C(O)c3cccs3)C=CC3C(=O)N(c4ccccc4)C(=O)C32)cc1 (stereo not given) | 1.02 | 0.0558 | 0.928 | 0.356 (inactive) | 0.461 | 1.31 | 0.156 | 1.21 | -0.054 | 0.975 | 1.4 | -0.531 | -0.0393 | 2.29 | 0.795 | 0.0364 | -0.304 | 0.113 | 0.789 | 1.01
COCCCNC(=O)[C@@]1(Cc2ccccc2CN=[N+]=[N-])N=C(c2ccc(OCCCO)cc2)O[C@H]1c1ccccc1N=[N+]=[N-] | 1.61 | 1.05 | 1.28 | -1.26 (inactive) | 1.35 | 1.22 | 0.15 | 0.706 | 0.0902 | 0.542 | -0.0639 | -2.3 | 0.0652 | 1.56 | 1 | 0.0388 | 0.291 | -0.675 | 0.785 | 1.48
O=C1CSC(c2cccc([N+](=O)[O-])c2)N1c1ccccc1 (stereo not given) | -0.125 | 0.136 | -0.342 | 0.187 (inactive) | 0.523 | 0.401 | 0.354 | 0.404 | 0.661 | 0.154 | 0.551 | -1.16 | 0.688 | 0.331 | -0.071 | -0.135 | -0.221 | -0.073 | 0.273 | 0.163
